Experimental data reported in PubChem BioAssay (NCI).
Compounds without any hit were thinned out: in the full panel of roughly 83,000, 20% have a hit.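 The test compound was applied at a single concentration to cells in 96-well plates for 48 hours, and percent growth was recorded.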 A number with no mark means an inactive call. Calls of active or inactive are those of the source. Rule for the calls: active = growth percent below 10; inactive = the rest.

What was measured:
Assay in all cases: NCI-60 one-dose screen, 48 h (100 = growth as untreated, 0 = no growth, -100 = all killed)
Conditions in all cases: 10 µM
SN12C renal = test system: SN12C renal
UO-31 renal = test system: UO-31 renal
TK-10 renal = test system: TK-10 renal
ACHN renal = test system: ACHN renal
CAKI-1 renal = test system: CAKI-1 renal
A498 renal = test system: A498 renal
CCRF-CEM leukemia = test system: CCRF-CEM leukemia
MOLT-4 leukemia = test system: MOLT-4 leukemia
SR leukemia = test system: SR leukemia

Compound	growth (SN12C renal)	growth (UO-31 renal)	growth (TK-10 renal)	growth (ACHN renal)	growth (CAKI-1 renal)	growth (A498 renal)	growth (CCRF-CEM leukemia)	growth (MOLT-4 leukemia)	growth (SR leukemia)
CC(=O)N(C)c1ccc(Nc2ccc(Nc3ccc(N(C)C(C)=O)cc3)c3c2C(=O)c2ccccc2C3=O)cc1	71.4%	25.9%	79%	64.3%	30.2%	110%	55.7%	56.8%	72.6%
CNc1ncc(-c2ccc(C(F)(F)F)cc2)c(NC2CCCCCC2)n1	84%	38.4%	83.5%	73.1%	60.9%	83.4%	70.2%	68.2%	43.9%
C#Cc1ccc(-n2c(/C=C/c3ccc(Cl)c(F)c3)nc3ncccc3c2=O)cc1	-4.94% (active)	-82.5% (active)	-44.6% (active)	0.478% (active)	-14.2% (active)	-39% (active)	1.54% (active)	-18.6% (active)	-25.2% (active)
CC(=O)C1CCC2C3CC(F)C4=CC(=O)CCC4(C)C3C(O)CC12C (centres undefined)	92%	75.8%	122%	99.7%	96.1%	116%	93.6%	85.8%	92.9%
CC(=O)N1C/C(=C/c2ccc(Cl)cc2)C(=O)/C(=C/c2ccc(Cl)cc2)C1	-42.4% (active)	-88.8% (active)	-15.7% (active)	-46.1% (active)	-15% (active)	-5.57% (active)	-13.3% (active)	0.236% (active)	-15.1% (active)
O=C(C[P+](c1ccccc1)(c1ccccc1)c1ccccc1)C[P+](c1ccccc1)(c1ccccc1)c1ccccc1	-45.9% (active)	-98.2% (active)	-94.1% (active)	-99.4% (active)	-96.1% (active)	-93.8% (active)	-24% (active)	-28.9% (active)	-19.6% (active)
O=S(=O)(Nc1ccccn1)c1ccc(N=Nc2ccc(O)c3ncccc23)cc1	5.49% (active)	-24.1% (active)	-1.22% (active)	-1.83% (active)	-4.15% (active)	-11.5% (active)	7.55% (active)	4.77% (active)	0.457% (active)
COc1ccc(-c2nn(-c3cccc(NC(=O)Nc4ccc(Cl)c(C(F)(F)F)c4)c3)cc2-c2ccncc2)cc1Cl	21.1%	-11.2% (active)	10.3%	12.6%	9.1% (active)	-0.894% (active)	-3.16% (active)	-6.09% (active)	-18.4% (active)
O=C1/C(=C\c2ccc(F)cc2)CN(C(=O)c2ccccc2)C/C1=C\c1ccc(F)cc1	14.1%	38.7%	79.7%	24.3%	21.3%	52.3%	-12.6% (active)	4.36% (active)	-15.1% (active)
CCOC(=O)C1(CC(C)C)CCOC1=O (centres undefined)	94.7%	90.1%	106%	98.2%	92.4%	107%	92.2%	100%	104%
N#Cc1ncc(-c2ccc(C(F)(F)F)cc2)c(NCc2cc(C(F)(F)F)cc(C(F)(F)F)c2)n1	21.8%	26.1%	47.4%	0.868% (active)	17.9%	15.3%	10.5%	21.9%	12.1%
Cn1c(N)c(N=Nc2ccc(S(=O)(=O)Nc3nccs3)cc2)c(=O)n(C)c1=O	97%	68.6%	98.7%	102%	95.4%	96.9%	95.8%	92.6%	95.2%
Cc1ccc(N=Nc2c(N)nc(N)[nH]c2=O)cc1C	105%	72.5%	110%	106%	94.4%	103%	95.2%	93.2%	88.3%
N=C(N)c1ccc(-c2ccc(-c3cccs3)s2)s1	-74.9% (active)	-77.1% (active)	-51.1% (active)	66.4%	-49% (active)	-32.6% (active)	-52.3% (active)	-55.7% (active)	-50.9% (active)
CCOC(=O)N1C/C(=C/c2ccc(OC)cc2)C(=O)/C(=C/c2ccc(OC)cc2)C1	50.2%	17.1%	59.5%	39.3%	41.9%	-0.589% (active)	6.4% (active)	27.3%	-16.7% (active)
O=C(CCCCC[P+](c1ccccc1)(c1ccccc1)c1ccccc1)NC(COC(=O)C(Cl)Cl)(COC(=O)C(Cl)Cl)COC(=O)C(Cl)Cl	96.8%	94%	87.4%	113%	107%	89.7%	88.7%	97.6%	88.8%
Nc1c(C(=O)Nc2cccc(F)c2)sc2nc3c(cc12)C(=O)CCC3	37.4%	56.1%	85.5%	53.6%	28%	-12.1% (active)	17.9%	66.3%	16.1%
COc1cc(Cl)cc(-c2nn(-c3cccc(NC(=O)Nc4cc(C(F)(F)F)cc(C(F)(F)F)c4)c3)cc2-c2ccncc2)c1	9.32% (active)	-0.18% (active)	30.3%	10.3%	8.99% (active)	-21.6% (active)	-22% (active)	-24.6% (active)	-37.9% (active)
COc1ccc(Cl)cc1-n1nnc(-c2nc3ccccc3[nH]2)c1N	94.3%	71.9%	85.9%	51.4%	67.7%	89.3%	104%	98.5%	71.8%
O=C(Nc1ccc(CN2CCc3nc4cc(O)c(O)cc4cc32)cc1)c1ccc(Cl)c(Cl)c1	97.4%	88.9%	122%	98.2%	96.4%	103%	78%	106%	94.5%
O=c1cc(-c2ccccc2)[nH]n1-c1nc2ccccc2[nH]1	49.5%	38.4%	63.1%	37.2%	45.9%	1.96% (active)	11.9%	-18.6% (active)	39.3%
COc1ccc2c(c1)O/C(=C\c1ccc([N+](=O)[O-])o1)C2=O	6.92% (active)	-73.5% (active)	-33.7% (active)	6.05% (active)	-2.99% (active)	56.6%	0.117% (active)	-0.0457% (active)	7.61% (active)
O=C(Nc1cccc(-n2cc(-c3ccncc3)c(-c3ccc(O)c(Cl)c3)n2)c1)c1cc(C(F)(F)F)cc(C(F)(F)F)c1	63.6%	47.8%	62%	44.8%	30.7%	57.2%	29.5%	34.4%	39.1%
O=C(N/N=C/c1cc2ccccc2c2ccccc12)c1cc(O)c(O)c(O)c1	69.8%	39.2%	69.2%	47.2%	43.7%	106%	11.3%	35.6%	9.56% (active)
Clc1ccc(Nc2ccnc(NCCCNc3ccnc4cc(Cl)ccc34)n2)cc1	-51.6% (active)	-46.2% (active)	-82.9% (active)	-93.9% (active)	-71.5% (active)	-4.52% (active)	-19.9% (active)	-31.5% (active)	-55.5% (active)
COc1ccc(-c2nn(-c3cccc(NC(=O)c4cccc(C(F)(F)F)c4)c3)cc2-c2ccncc2)cc1Cl	45.3%	13.9%	41%	36.8%	11.3%	-11.9% (active)	7.1% (active)	24%	4.46% (active)
